# Tests used:
# [1] = target: T1, Ephrin type-A receptor 3 (Homo sapiens) (UniProt P29320); details: at 10 µM
# T1 sequence (whole entry): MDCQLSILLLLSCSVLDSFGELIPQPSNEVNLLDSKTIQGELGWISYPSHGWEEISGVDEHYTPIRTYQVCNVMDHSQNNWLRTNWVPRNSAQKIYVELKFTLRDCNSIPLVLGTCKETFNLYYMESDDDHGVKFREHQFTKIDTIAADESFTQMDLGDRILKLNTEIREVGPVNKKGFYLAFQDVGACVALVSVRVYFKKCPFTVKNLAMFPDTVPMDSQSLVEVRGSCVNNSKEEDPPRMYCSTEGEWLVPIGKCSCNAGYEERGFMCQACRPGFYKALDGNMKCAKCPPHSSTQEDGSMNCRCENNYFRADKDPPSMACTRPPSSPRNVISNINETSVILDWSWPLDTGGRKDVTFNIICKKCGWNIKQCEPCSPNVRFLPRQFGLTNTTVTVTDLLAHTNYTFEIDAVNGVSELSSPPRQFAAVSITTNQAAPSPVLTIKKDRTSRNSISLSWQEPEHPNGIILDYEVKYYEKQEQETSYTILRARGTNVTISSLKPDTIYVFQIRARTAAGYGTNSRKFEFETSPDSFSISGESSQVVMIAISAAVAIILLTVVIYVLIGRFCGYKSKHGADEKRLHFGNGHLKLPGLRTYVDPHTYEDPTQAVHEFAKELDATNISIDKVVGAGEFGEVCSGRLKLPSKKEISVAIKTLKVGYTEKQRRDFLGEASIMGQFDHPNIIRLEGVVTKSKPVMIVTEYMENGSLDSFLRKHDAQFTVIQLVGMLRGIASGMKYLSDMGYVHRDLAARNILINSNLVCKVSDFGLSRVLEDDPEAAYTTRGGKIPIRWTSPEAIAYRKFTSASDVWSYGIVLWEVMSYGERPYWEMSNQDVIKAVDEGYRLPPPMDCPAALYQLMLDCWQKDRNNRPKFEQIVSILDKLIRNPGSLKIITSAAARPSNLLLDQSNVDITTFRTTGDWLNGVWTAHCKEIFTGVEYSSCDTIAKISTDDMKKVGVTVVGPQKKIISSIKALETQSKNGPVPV
# [2] = target: Ephrin type-A receptor 4 (Homo sapiens) (UniProt P54764); details: at 1 µM
# Ephrin type-A receptor 4 (Homo sapiens), sequence (P54764 whole entry): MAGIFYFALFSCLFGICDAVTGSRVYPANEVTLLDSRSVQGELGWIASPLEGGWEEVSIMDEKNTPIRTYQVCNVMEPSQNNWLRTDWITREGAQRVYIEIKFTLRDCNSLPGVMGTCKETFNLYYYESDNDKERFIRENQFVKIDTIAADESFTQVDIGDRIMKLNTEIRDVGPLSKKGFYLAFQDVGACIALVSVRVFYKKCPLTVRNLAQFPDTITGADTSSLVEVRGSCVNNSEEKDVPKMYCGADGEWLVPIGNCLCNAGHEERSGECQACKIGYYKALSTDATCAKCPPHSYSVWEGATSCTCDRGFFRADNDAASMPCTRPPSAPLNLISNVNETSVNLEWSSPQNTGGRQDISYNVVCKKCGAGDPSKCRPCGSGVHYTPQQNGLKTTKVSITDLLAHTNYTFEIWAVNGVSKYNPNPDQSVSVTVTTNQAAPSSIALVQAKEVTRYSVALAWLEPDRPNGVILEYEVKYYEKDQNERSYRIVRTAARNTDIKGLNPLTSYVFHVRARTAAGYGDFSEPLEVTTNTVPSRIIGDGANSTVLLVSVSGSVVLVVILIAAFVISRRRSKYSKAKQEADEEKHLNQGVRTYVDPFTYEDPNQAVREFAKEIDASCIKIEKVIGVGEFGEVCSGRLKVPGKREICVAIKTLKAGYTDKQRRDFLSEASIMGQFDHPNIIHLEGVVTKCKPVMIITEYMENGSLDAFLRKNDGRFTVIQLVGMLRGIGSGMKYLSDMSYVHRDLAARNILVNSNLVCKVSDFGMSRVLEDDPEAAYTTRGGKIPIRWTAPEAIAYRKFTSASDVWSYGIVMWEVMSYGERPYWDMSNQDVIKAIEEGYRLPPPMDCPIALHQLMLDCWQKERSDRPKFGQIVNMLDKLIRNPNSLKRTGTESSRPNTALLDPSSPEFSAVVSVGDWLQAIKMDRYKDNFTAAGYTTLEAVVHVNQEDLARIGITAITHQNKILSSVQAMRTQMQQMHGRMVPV
# [3] = target: Ephrin type-A receptor 4 (Homo sapiens) (UniProt P54764); details: at 10 µM
# [4] = target: Ephrin type-A receptor 5 (Homo sapiens) (UniProt P54756); details: at 1 µM
# Ephrin type-A receptor 5 (Homo sapiens), sequence (P54756 whole entry): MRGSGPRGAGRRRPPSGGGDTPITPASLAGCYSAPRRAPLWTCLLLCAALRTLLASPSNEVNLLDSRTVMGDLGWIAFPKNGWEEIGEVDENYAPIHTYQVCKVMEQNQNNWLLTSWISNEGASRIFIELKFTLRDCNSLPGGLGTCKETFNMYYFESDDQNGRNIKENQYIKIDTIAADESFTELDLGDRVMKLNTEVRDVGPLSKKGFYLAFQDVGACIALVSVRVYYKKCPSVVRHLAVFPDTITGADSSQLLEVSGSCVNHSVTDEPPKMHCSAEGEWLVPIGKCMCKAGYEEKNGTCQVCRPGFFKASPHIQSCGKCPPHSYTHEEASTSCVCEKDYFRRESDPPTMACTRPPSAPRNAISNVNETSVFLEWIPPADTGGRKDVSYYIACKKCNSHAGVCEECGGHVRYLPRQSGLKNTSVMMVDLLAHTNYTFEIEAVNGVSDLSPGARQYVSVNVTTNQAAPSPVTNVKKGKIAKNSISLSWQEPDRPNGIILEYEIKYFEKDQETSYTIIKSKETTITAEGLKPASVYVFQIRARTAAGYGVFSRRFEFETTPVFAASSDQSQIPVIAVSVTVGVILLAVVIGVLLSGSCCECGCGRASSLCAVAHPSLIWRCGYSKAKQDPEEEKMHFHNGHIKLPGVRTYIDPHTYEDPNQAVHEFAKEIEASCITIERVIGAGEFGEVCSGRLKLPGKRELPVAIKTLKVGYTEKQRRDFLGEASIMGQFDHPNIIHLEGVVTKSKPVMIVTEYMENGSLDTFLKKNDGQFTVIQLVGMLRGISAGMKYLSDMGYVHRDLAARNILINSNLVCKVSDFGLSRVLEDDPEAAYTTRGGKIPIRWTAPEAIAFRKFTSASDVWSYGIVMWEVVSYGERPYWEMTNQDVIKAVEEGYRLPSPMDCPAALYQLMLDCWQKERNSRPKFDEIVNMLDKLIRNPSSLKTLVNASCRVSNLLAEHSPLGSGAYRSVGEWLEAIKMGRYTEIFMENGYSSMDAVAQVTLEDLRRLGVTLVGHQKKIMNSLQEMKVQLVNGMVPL
# [5] = target: Ephrin type-A receptor 5 (Homo sapiens) (UniProt P54756); details: at 10 µM
# [6] = target: Ephrin type-A receptor 7 (Homo sapiens) (UniProt Q15375); details: at 1 µM
# Ephrin type-A receptor 7 (Homo sapiens), sequence (Q15375 28-998 limits assumed): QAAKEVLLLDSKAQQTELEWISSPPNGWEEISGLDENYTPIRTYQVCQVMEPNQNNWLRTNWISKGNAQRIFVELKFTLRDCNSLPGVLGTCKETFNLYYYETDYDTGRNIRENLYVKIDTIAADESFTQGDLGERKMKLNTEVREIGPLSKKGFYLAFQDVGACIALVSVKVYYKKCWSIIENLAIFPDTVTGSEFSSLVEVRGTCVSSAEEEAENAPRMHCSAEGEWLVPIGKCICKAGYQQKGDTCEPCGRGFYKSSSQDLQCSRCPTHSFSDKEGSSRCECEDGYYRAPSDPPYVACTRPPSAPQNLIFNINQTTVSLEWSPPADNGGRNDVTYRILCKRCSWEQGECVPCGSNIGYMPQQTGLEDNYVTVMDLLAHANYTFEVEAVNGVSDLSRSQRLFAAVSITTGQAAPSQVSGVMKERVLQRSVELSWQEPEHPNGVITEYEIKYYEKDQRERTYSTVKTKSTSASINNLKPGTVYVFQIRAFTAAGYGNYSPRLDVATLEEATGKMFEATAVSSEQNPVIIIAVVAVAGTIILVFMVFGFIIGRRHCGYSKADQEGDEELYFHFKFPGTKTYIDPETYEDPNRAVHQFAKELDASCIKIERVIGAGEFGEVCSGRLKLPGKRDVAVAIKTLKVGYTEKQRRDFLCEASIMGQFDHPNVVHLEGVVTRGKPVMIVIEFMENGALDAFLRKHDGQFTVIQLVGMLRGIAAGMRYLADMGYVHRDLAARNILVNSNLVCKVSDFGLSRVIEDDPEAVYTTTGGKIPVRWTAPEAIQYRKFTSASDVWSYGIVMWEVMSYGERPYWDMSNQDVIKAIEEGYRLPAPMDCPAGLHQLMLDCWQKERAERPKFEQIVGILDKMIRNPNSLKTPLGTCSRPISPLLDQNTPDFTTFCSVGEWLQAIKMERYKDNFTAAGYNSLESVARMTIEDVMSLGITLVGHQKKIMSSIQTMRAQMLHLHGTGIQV
# [7] = target: Ephrin type-A receptor 7 (Homo sapiens) (UniProt Q15375); details: at 10 µM
# [8] = target: T2, Ephrin type-A receptor 8 (Homo sapiens) (UniProt P29322); details: at 1 µM
# T2 sequence (whole entry): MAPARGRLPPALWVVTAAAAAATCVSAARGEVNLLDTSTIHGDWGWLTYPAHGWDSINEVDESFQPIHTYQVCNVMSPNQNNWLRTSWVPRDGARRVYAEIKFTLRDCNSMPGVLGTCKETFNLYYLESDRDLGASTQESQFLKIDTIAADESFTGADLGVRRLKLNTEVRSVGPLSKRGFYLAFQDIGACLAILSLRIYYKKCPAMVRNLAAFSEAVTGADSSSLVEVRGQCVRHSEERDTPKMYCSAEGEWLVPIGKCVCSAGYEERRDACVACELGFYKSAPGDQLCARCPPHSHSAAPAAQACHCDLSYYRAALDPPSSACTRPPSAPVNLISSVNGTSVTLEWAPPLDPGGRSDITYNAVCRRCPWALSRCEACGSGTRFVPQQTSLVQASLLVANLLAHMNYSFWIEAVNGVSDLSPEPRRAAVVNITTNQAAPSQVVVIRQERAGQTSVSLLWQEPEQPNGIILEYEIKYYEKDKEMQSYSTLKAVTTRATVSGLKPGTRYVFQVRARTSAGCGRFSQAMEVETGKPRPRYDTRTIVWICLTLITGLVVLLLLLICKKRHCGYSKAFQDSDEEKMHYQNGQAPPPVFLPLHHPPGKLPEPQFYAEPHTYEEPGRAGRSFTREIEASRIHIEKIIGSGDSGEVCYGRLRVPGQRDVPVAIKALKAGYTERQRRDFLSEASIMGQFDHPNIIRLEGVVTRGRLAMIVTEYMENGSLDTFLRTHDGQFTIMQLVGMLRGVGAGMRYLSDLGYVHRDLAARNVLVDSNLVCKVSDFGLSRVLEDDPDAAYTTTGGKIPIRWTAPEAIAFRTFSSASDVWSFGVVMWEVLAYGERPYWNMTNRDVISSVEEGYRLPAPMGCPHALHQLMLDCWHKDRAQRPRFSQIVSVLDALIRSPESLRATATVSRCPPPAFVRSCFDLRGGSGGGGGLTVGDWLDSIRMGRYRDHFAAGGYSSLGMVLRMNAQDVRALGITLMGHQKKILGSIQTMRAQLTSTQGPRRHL
# [9] = target: T2, Ephrin type-A receptor 8 (Homo sapiens); details: at 10 µM
# [10] = target: T3, Ephrin type-B receptor 1 (Homo sapiens) (UniProt P54762); details: at 1 µM
# T3 sequence (whole entry): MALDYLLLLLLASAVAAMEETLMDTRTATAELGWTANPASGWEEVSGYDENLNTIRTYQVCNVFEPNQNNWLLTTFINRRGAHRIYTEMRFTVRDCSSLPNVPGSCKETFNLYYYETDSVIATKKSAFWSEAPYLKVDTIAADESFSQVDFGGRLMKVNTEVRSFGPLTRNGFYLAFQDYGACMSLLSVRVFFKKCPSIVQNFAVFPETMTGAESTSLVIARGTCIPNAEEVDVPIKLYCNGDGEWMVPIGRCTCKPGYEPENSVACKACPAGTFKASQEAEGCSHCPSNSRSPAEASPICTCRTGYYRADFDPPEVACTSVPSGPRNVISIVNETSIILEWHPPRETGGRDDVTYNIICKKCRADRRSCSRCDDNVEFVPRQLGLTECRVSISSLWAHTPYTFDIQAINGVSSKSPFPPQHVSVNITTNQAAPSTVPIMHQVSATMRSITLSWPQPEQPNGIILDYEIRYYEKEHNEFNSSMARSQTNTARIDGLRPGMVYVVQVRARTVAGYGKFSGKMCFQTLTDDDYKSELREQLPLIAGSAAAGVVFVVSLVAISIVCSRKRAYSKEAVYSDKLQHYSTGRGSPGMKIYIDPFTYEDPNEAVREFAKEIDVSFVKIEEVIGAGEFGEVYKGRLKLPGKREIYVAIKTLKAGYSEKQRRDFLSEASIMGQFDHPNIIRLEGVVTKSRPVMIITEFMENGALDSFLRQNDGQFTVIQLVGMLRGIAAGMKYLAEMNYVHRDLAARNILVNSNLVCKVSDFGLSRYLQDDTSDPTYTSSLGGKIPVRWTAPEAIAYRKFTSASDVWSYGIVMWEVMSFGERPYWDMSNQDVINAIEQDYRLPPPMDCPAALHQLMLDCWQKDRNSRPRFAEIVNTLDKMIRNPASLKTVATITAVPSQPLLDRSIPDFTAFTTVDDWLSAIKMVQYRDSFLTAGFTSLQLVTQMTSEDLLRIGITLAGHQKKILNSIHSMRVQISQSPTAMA
structure (smiles),measurement,setting,value
Nc1ccc2ncnc(NCCc3ccc(Oc4ccccc4)cc3)c2c1,residual activity,[1],92%
same,residual activity,[2],125%
same,residual activity,[3],104%
same,residual activity,[4],110%
same,residual activity,[5],113%
same,residual activity,[6],112%
same,residual activity,[7],100%
same,residual activity,[8],104%
same,residual activity,[9],99%
same,residual activity,[10],114%

# Reference: ChEMBL document CHEMBL2218924, “A broad activity screen in support of a chemogenomic map for kinase signalling research and drug discovery” (Biochem J, 2013)
